# From paper PMC7862700, “An all-to-all approach to the identification of sequence-specific readers for epigenetic DNA modifications on cytosine”
# Key:
# Experiment in all cases: DAPPL (digital affinity profiling via proximity ligation, sequencing); 10 mM Tris-HCl pH 7.5, 50 mM NaCl, 1 mM DTT, 4% glycerol, room temperature, 30 min; GST-TFs on glutathione beads, 16-mer random dsDNA library, 0.1% formaldehyde crosslink after washing; high values mean tight binding
# FEV = target: T1, FEV (Homo sapiens, UniProt Q99581 1-238); settings: protein: recombinant; tags: N-terminal GST; dsDNA, one strand shown
# T1 sequence: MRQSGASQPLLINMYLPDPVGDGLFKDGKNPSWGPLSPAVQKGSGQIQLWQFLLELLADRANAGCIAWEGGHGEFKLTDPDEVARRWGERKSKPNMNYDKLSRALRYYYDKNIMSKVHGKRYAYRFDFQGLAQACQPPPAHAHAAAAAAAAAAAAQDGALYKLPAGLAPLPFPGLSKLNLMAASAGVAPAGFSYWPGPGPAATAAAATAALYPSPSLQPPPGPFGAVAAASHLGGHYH
# How it was run: (§1)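 Sequencing on an Illumina NextSeq500 followed washing, crosslinking with 0.1% formaldehyde, proximity ligation (BsaI/T4 ligase, 1 h, 37 °C) and PCR amplification of pools that had been incubated for 30 min at room temperature with 200 nmole of a random double-stranded 16-mer DNA library in Tris/NaCl/DTT/glycerol buffer. Each pool held DNA-barcoded human transcription factors, expressed in yeast as GST fusions and captured on glutathione beads, plus a tag-only sample. Binding signal is a hexamer's read frequency for a factor divided by its frequency in the tag-only sample.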
# ETV5 = ETV5 (Homo sapiens, UniProt P41161 1-510); settings: protein: recombinant; tags: N-terminal GST; dsDNA, one strand shown
# ETV5, sequence (P41161 whole entry): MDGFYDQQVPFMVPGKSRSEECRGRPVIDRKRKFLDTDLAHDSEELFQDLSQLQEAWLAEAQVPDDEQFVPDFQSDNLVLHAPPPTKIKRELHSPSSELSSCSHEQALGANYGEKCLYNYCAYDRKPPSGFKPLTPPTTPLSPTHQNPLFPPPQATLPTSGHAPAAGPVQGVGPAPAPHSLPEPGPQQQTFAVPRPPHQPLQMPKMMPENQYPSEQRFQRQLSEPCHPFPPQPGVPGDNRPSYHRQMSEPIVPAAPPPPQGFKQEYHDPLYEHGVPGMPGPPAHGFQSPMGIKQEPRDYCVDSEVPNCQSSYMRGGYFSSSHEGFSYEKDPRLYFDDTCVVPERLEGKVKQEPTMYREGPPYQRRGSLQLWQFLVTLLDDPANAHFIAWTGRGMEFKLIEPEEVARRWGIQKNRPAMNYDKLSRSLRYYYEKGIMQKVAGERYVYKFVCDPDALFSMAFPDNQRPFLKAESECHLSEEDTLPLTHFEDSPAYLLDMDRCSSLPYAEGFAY
# How it was run: as §1
# HSF1 = HSF1 (Homo sapiens, UniProt Q00613 1-529); settings: protein: recombinant; tags: N-terminal GST; chain copies: 3; dsDNA, one strand shown
# HSF1, sequence (Q00613 whole entry): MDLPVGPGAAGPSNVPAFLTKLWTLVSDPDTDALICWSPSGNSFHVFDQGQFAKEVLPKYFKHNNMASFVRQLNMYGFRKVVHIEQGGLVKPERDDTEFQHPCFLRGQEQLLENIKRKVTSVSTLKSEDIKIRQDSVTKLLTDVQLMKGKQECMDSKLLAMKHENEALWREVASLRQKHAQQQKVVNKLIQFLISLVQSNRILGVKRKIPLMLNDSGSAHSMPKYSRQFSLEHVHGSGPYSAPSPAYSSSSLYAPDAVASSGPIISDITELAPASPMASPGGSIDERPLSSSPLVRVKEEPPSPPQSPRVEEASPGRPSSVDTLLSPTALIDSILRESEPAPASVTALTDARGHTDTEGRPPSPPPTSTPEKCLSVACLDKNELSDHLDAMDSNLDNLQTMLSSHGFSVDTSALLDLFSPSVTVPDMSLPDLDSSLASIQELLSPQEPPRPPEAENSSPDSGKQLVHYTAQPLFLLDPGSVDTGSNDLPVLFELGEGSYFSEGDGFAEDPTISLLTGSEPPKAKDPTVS
# How it was run: as §1
# SPIC = target: T2, SPIC (Homo sapiens, UniProt Q8N5J4 1-248); settings: protein: recombinant; tags: N-terminal GST; dsDNA, one strand shown
# T2 sequence: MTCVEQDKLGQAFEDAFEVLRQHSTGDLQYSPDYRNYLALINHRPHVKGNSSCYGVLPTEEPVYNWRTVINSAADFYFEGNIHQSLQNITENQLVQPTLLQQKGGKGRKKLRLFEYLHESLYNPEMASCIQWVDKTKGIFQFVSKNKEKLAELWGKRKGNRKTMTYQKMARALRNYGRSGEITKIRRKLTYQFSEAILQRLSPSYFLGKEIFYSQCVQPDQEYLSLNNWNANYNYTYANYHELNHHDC
# How it was run: as §1
# ELF4 = ELF4 (Homo sapiens, UniProt Q99607 1-663); settings: protein: recombinant; tags: N-terminal GST; dsDNA, one strand shown
# ELF4, sequence (Q99607 whole entry): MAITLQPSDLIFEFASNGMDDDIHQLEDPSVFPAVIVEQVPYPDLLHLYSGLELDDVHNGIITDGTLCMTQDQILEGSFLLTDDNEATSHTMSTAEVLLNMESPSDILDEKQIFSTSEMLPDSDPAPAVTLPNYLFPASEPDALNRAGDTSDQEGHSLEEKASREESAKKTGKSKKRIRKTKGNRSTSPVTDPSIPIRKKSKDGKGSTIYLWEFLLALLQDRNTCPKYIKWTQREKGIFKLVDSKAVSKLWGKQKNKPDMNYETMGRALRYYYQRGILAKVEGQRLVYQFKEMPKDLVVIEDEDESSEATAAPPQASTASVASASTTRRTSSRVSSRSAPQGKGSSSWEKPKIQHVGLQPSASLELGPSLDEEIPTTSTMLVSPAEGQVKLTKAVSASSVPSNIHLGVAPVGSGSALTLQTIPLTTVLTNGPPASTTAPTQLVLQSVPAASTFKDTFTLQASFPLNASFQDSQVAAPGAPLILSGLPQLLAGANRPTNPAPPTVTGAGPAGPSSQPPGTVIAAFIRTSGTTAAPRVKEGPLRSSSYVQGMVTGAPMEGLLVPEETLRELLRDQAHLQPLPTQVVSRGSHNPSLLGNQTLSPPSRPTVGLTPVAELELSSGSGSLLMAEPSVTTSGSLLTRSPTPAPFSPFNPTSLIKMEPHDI
# How it was run: as §1
# ELK4 = target: T3, ELK4 (Homo sapiens, UniProt P28324-2 1-405); settings: protein: recombinant; tags: N-terminal GST; dsDNA, one strand shown
# T3 sequence: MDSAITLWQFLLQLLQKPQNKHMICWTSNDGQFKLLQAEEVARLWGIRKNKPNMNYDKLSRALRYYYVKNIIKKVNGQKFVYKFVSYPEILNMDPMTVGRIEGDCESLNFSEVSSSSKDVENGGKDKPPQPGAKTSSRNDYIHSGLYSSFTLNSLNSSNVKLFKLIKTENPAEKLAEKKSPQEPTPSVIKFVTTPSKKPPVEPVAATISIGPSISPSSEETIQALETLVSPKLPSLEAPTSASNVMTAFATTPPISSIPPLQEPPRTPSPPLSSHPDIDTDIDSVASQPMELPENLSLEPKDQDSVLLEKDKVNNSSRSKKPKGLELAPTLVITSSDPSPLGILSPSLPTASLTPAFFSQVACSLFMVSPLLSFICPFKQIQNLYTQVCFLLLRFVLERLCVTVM
# How it was run: as §1
# ETV2 = target: T4, ETV2 (Homo sapiens, UniProt O00321 1-342); settings: protein: recombinant; tags: N-terminal GST; dsDNA, one strand shown
# T4 sequence: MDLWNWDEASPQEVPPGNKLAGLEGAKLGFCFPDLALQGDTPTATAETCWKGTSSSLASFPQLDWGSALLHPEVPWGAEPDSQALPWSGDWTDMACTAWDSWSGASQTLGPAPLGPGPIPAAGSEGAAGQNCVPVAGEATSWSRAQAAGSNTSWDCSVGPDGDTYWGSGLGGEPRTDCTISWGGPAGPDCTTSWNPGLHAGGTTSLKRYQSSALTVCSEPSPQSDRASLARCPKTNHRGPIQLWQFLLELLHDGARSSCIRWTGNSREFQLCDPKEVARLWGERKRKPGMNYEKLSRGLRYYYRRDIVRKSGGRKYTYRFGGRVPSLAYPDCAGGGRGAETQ
# How it was run: as §1
# ELF3 = target: T5, ELF3 (Homo sapiens, UniProt P78545 1-371); settings: protein: recombinant; tags: N-terminal GST; dsDNA, one strand shown
# T5 sequence: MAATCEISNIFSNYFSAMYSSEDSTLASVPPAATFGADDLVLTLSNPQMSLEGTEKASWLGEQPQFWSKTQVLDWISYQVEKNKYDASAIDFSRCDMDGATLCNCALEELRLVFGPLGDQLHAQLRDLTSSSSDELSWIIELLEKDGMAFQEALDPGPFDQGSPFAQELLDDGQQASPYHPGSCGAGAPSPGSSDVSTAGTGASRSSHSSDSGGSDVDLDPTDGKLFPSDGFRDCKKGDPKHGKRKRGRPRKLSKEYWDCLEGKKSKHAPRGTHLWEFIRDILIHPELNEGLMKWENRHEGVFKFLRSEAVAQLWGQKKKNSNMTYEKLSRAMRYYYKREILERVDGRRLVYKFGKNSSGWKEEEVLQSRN
# How it was run: as §1
# CRX = CRX (Homo sapiens, UniProt O43186 1-299); settings: protein: recombinant; tags: N-terminal GST; dsDNA, one strand shown
# CRX, sequence (O43186 whole entry): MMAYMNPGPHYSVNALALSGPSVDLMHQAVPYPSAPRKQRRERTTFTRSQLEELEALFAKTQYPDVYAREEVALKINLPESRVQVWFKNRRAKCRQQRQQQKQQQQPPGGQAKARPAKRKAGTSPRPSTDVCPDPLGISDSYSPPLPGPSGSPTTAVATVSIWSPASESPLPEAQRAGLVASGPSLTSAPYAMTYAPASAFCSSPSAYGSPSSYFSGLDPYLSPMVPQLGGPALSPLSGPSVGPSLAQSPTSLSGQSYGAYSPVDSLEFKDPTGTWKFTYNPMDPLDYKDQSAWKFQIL
# How it was run: as §1
# ETV1 = ETV1 (Homo sapiens, UniProt P50549 1-477); settings: protein: recombinant; tags: N-terminal GST; dsDNA, one strand shown
# ETV1, sequence (P50549 whole entry): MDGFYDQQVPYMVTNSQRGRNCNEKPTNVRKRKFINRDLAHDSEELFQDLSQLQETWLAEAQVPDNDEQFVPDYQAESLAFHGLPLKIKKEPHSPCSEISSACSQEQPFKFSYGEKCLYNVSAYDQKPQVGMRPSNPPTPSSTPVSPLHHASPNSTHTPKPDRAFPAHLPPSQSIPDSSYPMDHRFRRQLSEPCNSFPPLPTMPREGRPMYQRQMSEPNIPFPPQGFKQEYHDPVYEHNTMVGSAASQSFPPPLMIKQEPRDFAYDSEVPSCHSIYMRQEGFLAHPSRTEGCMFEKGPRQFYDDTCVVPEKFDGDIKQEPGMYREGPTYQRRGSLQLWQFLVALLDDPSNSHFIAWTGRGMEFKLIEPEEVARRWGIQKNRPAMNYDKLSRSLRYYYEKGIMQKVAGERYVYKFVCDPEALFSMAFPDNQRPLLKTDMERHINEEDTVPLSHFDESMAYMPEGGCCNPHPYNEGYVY
# How it was run: as §1
sequence,measurement,setting,value
CCGAAC,binding signal,FEV,"1.25 fold enrichment (6-mer frequency, TF over GST control)"
same,binding signal,ETV5,"1.27 fold enrichment (6-mer frequency, TF over GST control)"
same,binding signal,HSF1,"1.54 fold enrichment (6-mer frequency, TF over GST control)"
same,binding signal,SPIC,"1.32 fold enrichment (6-mer frequency, TF over GST control)"
same,binding signal,ELF4,"1.26 fold enrichment (6-mer frequency, TF over GST control)"
same,binding signal,ELK4,"1.25 fold enrichment (6-mer frequency, TF over GST control)"
same,binding signal,ETV2,"1.36 fold enrichment (6-mer frequency, TF over GST control)"
same,binding signal,ELF3,"1.25 fold enrichment (6-mer frequency, TF over GST control)"
same,binding signal,CRX,"1.17 fold enrichment (6-mer frequency, TF over GST control)"
same,binding signal,ETV1,"1.19 fold enrichment (6-mer frequency, TF over GST control)"
CCTTTA,binding signal,FEV,"1.3 fold enrichment (6-mer frequency, TF over GST control)"
same,binding signal,ETV5,"1.22 fold enrichment (6-mer frequency, TF over GST control)"
same,binding signal,HSF1,"1.31 fold enrichment (6-mer frequency, TF over GST control)"
same,binding signal,SPIC,"1.32 fold enrichment (6-mer frequency, TF over GST control)"
same,binding signal,ELF4,"1.35 fold enrichment (6-mer frequency, TF over GST control)"
same,binding signal,ELK4,"1.42 fold enrichment (6-mer frequency, TF over GST control)"
same,binding signal,ETV2,"1.34 fold enrichment (6-mer frequency, TF over GST control)"
same,binding signal,ELF3,"1.51 fold enrichment (6-mer frequency, TF over GST control)"
same,binding signal,CRX,"1.57 fold enrichment (6-mer frequency, TF over GST control)"
same,binding signal,ETV1,"1.37 fold enrichment (6-mer frequency, TF over GST control)"
TTTCTA,binding signal,FEV,"1.34 fold enrichment (6-mer frequency, TF over GST control)"
same,binding signal,ETV5,"1.37 fold enrichment (6-mer frequency, TF over GST control)"
same,binding signal,HSF1,"3.01 fold enrichment (6-mer frequency, TF over GST control)"
same,binding signal,SPIC,"1.52 fold enrichment (6-mer frequency, TF over GST control)"
same,binding signal,ELF4,"1.33 fold enrichment (6-mer frequency, TF over GST control)"
same,binding signal,ELK4,"1.34 fold enrichment (6-mer frequency, TF over GST control)"
same,binding signal,ETV2,"1.27 fold enrichment (6-mer frequency, TF over GST control)"
same,binding signal,ELF3,"1.36 fold enrichment (6-mer frequency, TF over GST control)"
same,binding signal,CRX,"1.97 fold enrichment (6-mer frequency, TF over GST control)"
same,binding signal,ETV1,"1.47 fold enrichment (6-mer frequency, TF over GST control)"
CAATTA,binding signal,FEV,"1.08 fold enrichment (6-mer frequency, TF over GST control)"
same,binding signal,ETV5,"1.16 fold enrichment (6-mer frequency, TF over GST control)"
same,binding signal,HSF1,"1.12 fold enrichment (6-mer frequency, TF over GST control)"
same,binding signal,SPIC,"1.05 fold enrichment (6-mer frequency, TF over GST control)"
same,binding signal,ELF4,"1.14 fold enrichment (6-mer frequency, TF over GST control)"
same,binding signal,ELK4,"1.05 fold enrichment (6-mer frequency, TF over GST control)"
same,binding signal,ETV2,"1.03 fold enrichment (6-mer frequency, TF over GST control)"
same,binding signal,ELF3,"1.22 fold enrichment (6-mer frequency, TF over GST control)"
same,binding signal,CRX,"1.25 fold enrichment (6-mer frequency, TF over GST control)"
same,binding signal,ETV1,"1.09 fold enrichment (6-mer frequency, TF over GST control)"
TATTGG,binding signal,FEV,"1.14 fold enrichment (6-mer frequency, TF over GST control)"
same,binding signal,ETV5,"1.19 fold enrichment (6-mer frequency, TF over GST control)"
same,binding signal,HSF1,"1.2 fold enrichment (6-mer frequency, TF over GST control)"
same,binding signal,SPIC,"1.19 fold enrichment (6-mer frequency, TF over GST control)"
same,binding signal,ELF4,"1.21 fold enrichment (6-mer frequency, TF over GST control)"
same,binding signal,ELK4,"1.28 fold enrichment (6-mer frequency, TF over GST control)"
same,binding signal,ETV2,"1.14 fold enrichment (6-mer frequency, TF over GST control)"
same,binding signal,ELF3,"1.24 fold enrichment (6-mer frequency, TF over GST control)"
same,binding signal,CRX,"1.4 fold enrichment (6-mer frequency, TF over GST control)"
same,binding signal,ETV1,"1.13 fold enrichment (6-mer frequency, TF over GST control)"
ACTCTG,binding signal,FEV,"1.27 fold enrichment (6-mer frequency, TF over GST control)"
same,binding signal,ETV5,"1.27 fold enrichment (6-mer frequency, TF over GST control)"
same,binding signal,HSF1,"1.12 fold enrichment (6-mer frequency, TF over GST control)"
same,binding signal,SPIC,"1.51 fold enrichment (6-mer frequency, TF over GST control)"
same,binding signal,ELF4,"1.24 fold enrichment (6-mer frequency, TF over GST control)"
same,binding signal,ELK4,"1.23 fold enrichment (6-mer frequency, TF over GST control)"
same,binding signal,ETV2,"1.23 fold enrichment (6-mer frequency, TF over GST control)"
same,binding signal,ELF3,"1.15 fold enrichment (6-mer frequency, TF over GST control)"
same,binding signal,CRX,"1.12 fold enrichment (6-mer frequency, TF over GST control)"
same,binding signal,ETV1,"1.25 fold enrichment (6-mer frequency, TF over GST control)"
ATCTCC,binding signal,FEV,"1.5 fold enrichment (6-mer frequency, TF over GST control)"
same,binding signal,ETV5,"1.48 fold enrichment (6-mer frequency, TF over GST control)"
same,binding signal,HSF1,"1.67 fold enrichment (6-mer frequency, TF over GST control)"
same,binding signal,SPIC,"1.49 fold enrichment (6-mer frequency, TF over GST control)"
same,binding signal,ELF4,"1.57 fold enrichment (6-mer frequency, TF over GST control)"
same,binding signal,ELK4,"1.47 fold enrichment (6-mer frequency, TF over GST control)"
same,binding signal,ETV2,"1.48 fold enrichment (6-mer frequency, TF over GST control)"
same,binding signal,ELF3,"1.3 fold enrichment (6-mer frequency, TF over GST control)"
same,binding signal,CRX,"2.01 fold enrichment (6-mer frequency, TF over GST control)"
same,binding signal,ETV1,"1.57 fold enrichment (6-mer frequency, TF over GST control)"
TTTCAT,binding signal,FEV,"1.12 fold enrichment (6-mer frequency, TF over GST control)"
same,binding signal,ETV5,"1.09 fold enrichment (6-mer frequency, TF over GST control)"
same,binding signal,HSF1,"1.13 fold enrichment (6-mer frequency, TF over GST control)"
same,binding signal,SPIC,"1.11 fold enrichment (6-mer frequency, TF over GST control)"
same,binding signal,ELF4,"1.2 fold enrichment (6-mer frequency, TF over GST control)"
same,binding signal,ELK4,"1.19 fold enrichment (6-mer frequency, TF over GST control)"
same,binding signal,ETV2,"1.1 fold enrichment (6-mer frequency, TF over GST control)"
same,binding signal,ELF3,"1.11 fold enrichment (6-mer frequency, TF over GST control)"
same,binding signal,CRX,"1.18 fold enrichment (6-mer frequency, TF over GST control)"
same,binding signal,ETV1,"1.16 fold enrichment (6-mer frequency, TF over GST control)"
